Reference: PubChem BioAssay (EPA / NIEHS)
Where “and” joins values, the source holds several entries; their conditions need not be identical. Equal values may be shown once. Results filed as inconclusive are left out. More than one record can exist for a structure, and the calls need not agree. Calls of active or inactive are those of the source. The calls were made as follows, unless noted: active = hit-call score of the fitted dose curve at least 0.9, where 1 is the maximum; inconclusive = response in the unintended direction; inactive = score below 0.9.

target: Cellular tumor antigen p53 (Homo sapiens) (UniProt P04637); assay: TOX21_p53_BLA_p4_ratio: Tox21 HCT-116 p53 Agonism Beta-lactamase Assay, Ratio, Phase 4 (AID 2283601)
How it was run: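 HCT-116 p53 beta-lactamase reporter cells (4000/well) preincubated 5 h, then compound (217-fold dilution of DMSO stock) for 16 h at 37C. CCF4-AM substrate added 2 h at room temperature; 460/530 nm emission ratio fitted upward versus DMSO.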

Chain of Cellular tumor antigen p53 (Homo sapiens) (P04637 whole entry, looked up): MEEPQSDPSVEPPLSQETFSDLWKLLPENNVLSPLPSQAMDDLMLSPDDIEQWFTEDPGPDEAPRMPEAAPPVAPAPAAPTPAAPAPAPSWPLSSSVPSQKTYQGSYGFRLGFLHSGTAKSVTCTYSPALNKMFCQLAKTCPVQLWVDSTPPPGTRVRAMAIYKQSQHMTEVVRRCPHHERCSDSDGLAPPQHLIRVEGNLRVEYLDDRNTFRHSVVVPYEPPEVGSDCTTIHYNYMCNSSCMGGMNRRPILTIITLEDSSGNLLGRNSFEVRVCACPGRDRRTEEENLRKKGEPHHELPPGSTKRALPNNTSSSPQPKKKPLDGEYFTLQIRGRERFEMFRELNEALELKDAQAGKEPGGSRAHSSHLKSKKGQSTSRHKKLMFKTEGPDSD

Row | SMILES | outcome | AC50
1 | CCCCCCCCCCCC#N | inactive | –
2 | O=C(NC(=O)c1c(F)cccc1F)Nc1ccc(Oc2ccc(C(F)(F)F)cc2Cl)cc1F | inactive | –
3 | CC1CCCC1.[C-]#[O+].[C-]#[O+].[C-]#[O+].[Mn] | inactive | –
4 | CCCCNP(N)(N)=S | inactive | –
5 | Nc1ccccc1C(=O)Oc1ccc2ccccc2c1 | inactive | –
6 | N#CCNCC#N | inactive | –
7 | CN(C)N | inactive | –
8 | CN1C[C@H](C(=O)N[C@]2(C)O[C@@]3(O)[C@@H]4CCCN4C(=O)[C@H](Cc4ccccc4)N3C2=O)C=C2c3cccc4[nH]cc(c34)C[C@H]21 | inactive | –
9 | Nc1ccc(Cl)c(Cl)c1 | inactive | –
10 | CC(O)CN(CC(C)O)CC(C)O (configuration not stated) | inactive | –
11 | Nc1cc(Cl)cc(Cl)c1 | inactive | –
12 | O=[N+]([O-])c1ccc(Cl)cc1 | inactive | –
13 | C=CCO | inactive | –
14 | COC(=O)COc1ccc(Cl)cc1Cl | inactive | –
15 | [CH3][Sn]([Cl])([Cl])[Cl] | inactive | –
16 | CC(=O)c1cc2c(cc1C)C(C)(C)C(C)CC2(C)C (configuration not stated) | inactive | –
17 | c1cc(OCC2CO2)ccc1Cc1ccc(OCC2CO2)cc1 (configuration not stated) | – | 65.9 µM (active) and 82.3 µM (active)
18 | C=CC(=O)OCCCCOC(=O)C=C | inactive | –
19 | c1ccc2c(c1)CCCC2 | inactive | –
20 | CCOC(=O)C1OC1(C)c1ccccc1 (configuration not stated) | inactive | –
21 | [Cl][Sb]([Cl])[Cl] | inactive | –
22 | CC(C)[C@@H](C(=O)O[C@@H](C#N)c1cccc(Oc2ccccc2)c1)c1ccc(Cl)cc1 | inactive | –
23 | C[C@]12CC[C@H]3[C@@H](CC[C@@]45O[C@@H]4C(O)=C(C#N)C[C@]35C)[C@@H]1CC[C@@H]2O | inactive | 65.8 µM (active)
24 | O=[N+]([O-])c1cc([N+](=O)[O-])c2ccccc2c1 | inactive | –
25 | O=C(O)C(Br)Br | inactive | –
26 | C=CC(=O)OCCO | inactive | –

system: Thyroperoxidase (TPO), gene 54314; assay: CCTE_Simmons_AUR_rTPO: CCTE's Amplex UltraRed Assay for Thyroperoxidase (TPO) Inhibition, Simmons Lab (AID 2283662);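 also: potency for loss of signal meaning inhibition of peroxidase activity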
How it was run: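 Endpoint is decreased Amplex UltraRed fluorescence after a 30-min, 37C reaction of rat thyroid microsomes with 300 uM H2O2. Eight test concentrations (5 nM–87.5 uM final) in 0.5% DMSO, three biological replicates each.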

Row | SMILES | AC50
27 | CC1CCCC1.[C-]#[O+].[C-]#[O+].[C-]#[O+].[Mn] | 26.4 µM (active)
28 | Nc1ccc(Cl)c(Cl)c1 | 1.16 µM (active)
29 | O=C(O)CCl | 18.1 µM (active)
30 | Nc1cc(Cl)cc(Cl)c1 | 17.1 µM (active)
31 | CCCCCCCCCCCCCCCC[N+](C)(C)C | 51.5 µM (active)

system: not listed separately; assay: CCTE_Simmons_CellTiterGLO_HEK293T: Viability Assessment in CCTE's Assays for Thyroperoxidase (TPO) Inhibition, Simmons Lab (AID 2283665);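 as to AC50: cells exposed to compound for 24 h before readout; actives reduce ATP signal below DMSO vehicle meaning cytotoxicity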
How it was run: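 ATP depletion measured in HEK293T cells after 24 h dosing (8 concentrations, 5 nM–87.5 uM final; DMSO 0.5%) using CellTiter-Glo luminescence; curves fit for loss of signal against DMSO baseline.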

Row | SMILES | outcome | AC50
32 | CC1CCCC1.[C-]#[O+].[C-]#[O+].[C-]#[O+].[Mn] | inactive | –
33 | Nc1ccc(Cl)c(Cl)c1 | – | 2.18 µM (active)
34 | O=C(O)CCl | inactive | –
35 | Nc1cc(Cl)cc(Cl)c1 | inactive | –
36 | CCCCCCCCCCCCCCCC[N+](C)(C)C | – | 10.2 µM (active)

read-out: not listed separately; assay: CEETOX_H295R_MTT_cell_viability: Viability Assessment in the CeeTox HT-H295R MTT Assay (AID 2283718; active = hit-call score of the fitted dose curve at least 0.9, where 1 is the maximum; inactive = score below 0.9;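 as to AC50: curve fitted both ways so AC50 may mark viability loss or gain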)
How it was run: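 Human H295R adrenal cells, prestimulated 48 h with 10 uM forskolin, were exposed 48 h to chemicals in 0.1% DMSO. Viability was measured in the same wells by MTT (0.5 mg/ml, 4 h, 37 C), absorbance 570/650 nm, as percent of controls.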

Row | SMILES | outcome | AC50
37 | O=C(NC(=O)c1c(F)cccc1F)Nc1ccc(Oc2ccc(C(F)(F)F)cc2Cl)cc1F | inactive | –
38 | Nc1ccc(Cl)c(Cl)c1 | inactive | –
39 | CC(=O)c1cc2c(cc1C)C(C)(C)C(C)CC2(C)C (configuration not stated) | inactive | –
40 | CC(C)[C@@H](C(=O)O[C@@H](C#N)c1cccc(Oc2ccccc2)c1)c1ccc(Cl)cc1 | inactive | –
41 | C=CC(=O)OCCO | – | 26.7 µM (active)

target: Luciferin 4-monooxygenase (Photinus pyralis) (UniProt P08659); assay: CCTE_Simmons_QuantiLum_inhib_2: CCTE's Firefly Luciferase Inhibition Assay, Simmons Lab (AID 2283767);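 as to AC50: potency for inhibitors that lower luciferase luminescence relative to DMSO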
How it was run: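 Eight-point titrations of each chemical, 5 nM–87.5 uM final in 0.5% DMSO, were run in three biological replicates against recombinant luciferase for 30 min at 37C. Bioluminescence signal loss, read on reagent injection, gave the inhibition endpoint.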

Chain of Luciferin 4-monooxygenase (Photinus pyralis) (P08659 whole entry, looked up): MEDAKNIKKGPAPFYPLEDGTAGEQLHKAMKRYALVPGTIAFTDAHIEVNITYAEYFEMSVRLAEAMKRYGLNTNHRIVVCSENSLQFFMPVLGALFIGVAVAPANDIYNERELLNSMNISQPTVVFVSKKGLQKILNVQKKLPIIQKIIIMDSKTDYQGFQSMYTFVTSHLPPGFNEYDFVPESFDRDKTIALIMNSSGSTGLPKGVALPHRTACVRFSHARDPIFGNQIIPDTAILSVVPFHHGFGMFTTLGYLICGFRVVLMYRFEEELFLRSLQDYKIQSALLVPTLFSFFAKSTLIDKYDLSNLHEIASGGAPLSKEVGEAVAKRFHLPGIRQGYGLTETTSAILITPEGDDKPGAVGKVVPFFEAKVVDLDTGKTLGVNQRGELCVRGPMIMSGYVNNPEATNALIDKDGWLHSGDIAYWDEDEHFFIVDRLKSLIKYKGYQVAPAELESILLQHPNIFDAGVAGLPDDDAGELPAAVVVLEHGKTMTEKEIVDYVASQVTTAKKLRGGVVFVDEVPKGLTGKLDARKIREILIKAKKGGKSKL

Row | SMILES | outcome | AC50
42 | CC1CCCC1.[C-]#[O+].[C-]#[O+].[C-]#[O+].[Mn] | inactive | –
43 | Nc1ccc(Cl)c(Cl)c1 | inactive | –
44 | O=C(O)CCl | inactive | –
45 | Nc1cc(Cl)cc(Cl)c1 | inactive | –
46 | CCCCCCCCCCCCCCCC[N+](C)(C)C | – | 92.4 µM (active)

system: not listed separately; assay: ACEA_AR_agonist_AUC_viability: ACEA Biosciences xCELLigence Real-Time Cell Analysis on Androgen Receptor Agonism for Viability (AID 2283775);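 as to AC50: viability read 80 hours after compound addition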
How it was run: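 Viability endpoint from xCELLigence impedance in 22Rv1 prostate cells at 80 h. Eight-point series, 100 uM maximum final.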

Row | SMILES | outcome | AC50
47 | O=C(NC(=O)c1c(F)cccc1F)Nc1ccc(Oc2ccc(C(F)(F)F)cc2Cl)cc1F | inactive | –
48 | CC1CCCC1.[C-]#[O+].[C-]#[O+].[C-]#[O+].[Mn] | inactive | –
49 | CCC(=O)c1ccc(Cl)cc1 | inactive | –
50 | CN(C)N | inactive | –
51 | Nc1ccc(Cl)c(Cl)c1 | inactive | –
52 | O=C(O)CCl | inactive | –
53 | CC(O)CN(CC(C)O)CC(C)O (configuration not stated) | inactive | –
54 | Nc1cc(Cl)cc(Cl)c1 | inactive | –
55 | O=[N+]([O-])c1ccc(Cl)cc1 | inactive | –
56 | Cc1ccc(C)c2ccccc12 | inactive | –
57 | C=CCO | inactive | –
58 | CC(=O)c1cc2c(cc1C)C(C)(C)C(C)CC2(C)C (configuration not stated) | inactive | –
59 | c1ccc2c(c1)CCCC2 | inactive | –
60 | CCOC(=O)C1OC1(C)c1ccccc1 (configuration not stated) | inactive | –
61 | CC(C)[C@@H](C(=O)O[C@@H](C#N)c1cccc(Oc2ccccc2)c1)c1ccc(Cl)cc1 | inactive | 41.6 µM (active)
62 | C=CC(=O)OCCO | inactive | –
63 | CCCCCCCCCCCCCCCC[N+](C)(C)C | – | 5.58 µM (active)

system: not listed separately; assay: ACEA_AR_antagonist_AUC_viability: ACEA Biosciences xCELLigence Real-Time Cell Analysis on Androgen Receptor Antagonism for Viability (AID 2283776);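 also: 22Rv1 human prostate cancer cells growing on impedance electrode plates; area under impedance growth curve at 80 h after dosing as viability; hits lower the growth signal relative to DMSO meaning cytotoxicity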
How it was run: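 Viability endpoint from label-free cell-index monitoring: 22Rv1 cultures treated with an eight-point 1:4 dilution series starting at 100 uM final, AUC at 80 h fitted against DMSO.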

Row | SMILES | outcome | AC50
64 | O=C(NC(=O)c1c(F)cccc1F)Nc1ccc(Oc2ccc(C(F)(F)F)cc2Cl)cc1F | inactive | –
65 | CN(C)N | inactive | –
66 | Nc1ccc(Cl)c(Cl)c1 | – | 1.14 µM (active)
67 | CC(=O)c1cc2c(cc1C)C(C)(C)C(C)CC2(C)C (configuration not stated) | inactive | –
68 | c1ccc2c(c1)CCCC2 | inactive | –
69 | CC(C)[C@@H](C(=O)O[C@@H](C#N)c1cccc(Oc2ccccc2)c1)c1ccc(Cl)cc1 | inactive | 50 µM (active)
70 | C=CC(=O)OCCO | inactive | –
71 | CCCCCCCCCCCCCCCC[N+](C)(C)C | – | 6.1 µM (active)

system: not listed separately; assay: ACEA_ER_AUC_viability: ACEA Biosciences xCELLigence Real-Time Cell Analysis on Estrogen Receptor Agonism for Viability (AID 2283782);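 also: hit means loss of impedance signal meaning reduced cell growth or viability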
How it was run: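 Read-out: real-time electrical impedance (RT-CES) area under curve, loss of signal taken as reduced viability, normalized to DMSO baseline. T-47D cells, charcoal-stripped serum medium, compounds up to 100 uM final, continuous exposure, 80 h.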

Row | SMILES | outcome | AC50
72 | CCCCCCCCCCCC#N | inactive | –
73 | CCCCNP(N)(N)=S | inactive | –
74 | CC(=O)C=Cc1ccccc1 | inactive | –
75 | CCC(=O)c1ccc(Cl)cc1 | inactive | –
76 | CC(C)CCCCCCCOC(=O)c1ccccc1C(=O)OCCCCCCCC(C)C | inactive | –
77 | N#CCNCC#N | inactive | –
78 | CC(O)CN(CC(C)O)CC(C)O (configuration not stated) | inactive | –
79 | O=[N+]([O-])c1ccc(Cl)cc1 | inactive | –
80 | Cc1ccc(C)c2ccccc12 | inactive | –
81 | CC(=O)c1cc2c(cc1C)C(C)(C)C(C)CC2(C)C (configuration not stated) | – | 79.9 µM (active)
82 | Nc1ccc(-c2ccc(N)c(N)c2)cc1N | inactive | –
83 | C=CC(=O)OCCCCOC(=O)C=C | – | 24.2 µM (active)
84 | CCOC(=O)C1OC1(C)c1ccccc1 (configuration not stated) | inactive | –
